# Only some compounds are listed: those with a hit (about 17% of all), similar ones and a draw of the others.
# TDP1 cell CPT: DT40-hTDP1 cell growth loss with CPT | chicken DT40 Tdp1-/-;hTDP1 cells + 20 nM CPT, ATP luminescence, 48 h | Potency, µM (series often up to 46.2 µM), hits mostly inhibitors | 420,000 tested, 12% active | AID 686979; further: nearly all actives have a fitted effect of over 55% in size
#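 Cell growth measured by CellTiter-Glo luminescence after a minimum 48 h, 37 C compound exposure with 20 nM CPT in Tdp1-knockout DT40 cells stably expressing hTDP1, seeded 400/well; qHTS titration format.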
# HT1080-NT tox: kills 2HG-producing HT-1080-NT fibrosarcoma cells; HT-1080-NT fibrosarcoma viability, CellTiter-Glo ATP luminescence, 48 h; Potency, µM (series often up to 46.1 µM), usual class: cytotoxic; 360,000 tested, 1.6% active;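 further: NT is the 2HG producing partner of a matched IDH1 knockdown line; nearly all actives have a fitted effect of over 55% in size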
#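 Fibrosarcoma NT cells, 750 per well in 5% FBS RPMI, were exposed to compound for 48 hours. Viability: CellTiter-Glo luminescence.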
# TGFb inhibitor: TGF-b pathway inhibition; HepG2 CAGA-GFP TGF-b/SMAD3 reporter, GFP fluorescence, 18 h; TGF-beta stimulated, 500 pg/mL final; Potency, µM (series often up to 46.1 µM), hits mostly inhibitors; 410,000 tested, 1.2% active; further: nearly all actives have a fitted effect of over 65% in size
#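 HEPG2 CAGA-GFP, 1000 cells/well; 2 h settle, 37 C; cpd via pin tool; TGF-b 500 pg/mL final; 18 h, 37 C; GFP imaging ex488/em500-530; %Activity normalised to -TGF-b and +DMSO controls; CRC fit, curve class.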
# HT1080 IDH1KD tx: toxicity to HT-1080 IDH1 knockdown cells (counter line); HT-1080 IDH1 knockdown viability, ATP luminescence, 48 h; Potency, µM (doses to about 46.1 µM), hits mostly cytotoxic; 360,000 tested, 2% active; AID 686971
#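 CellTiter-Glo luminescence after 48 h compound exposure at 37 degrees C of IDH1-knockdown HT-1080 cells in 5% FBS RPMI. %Activity scaled between DMSO wells and cell-free media wells, with curves fitted and assigned curve classes.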
# DT40 TDP1 no CPT: qHTS for Inhibitors of human tyrosyl-DNA phosphodiesterase 1 (TDP1): qHTS in cells in absence of CPT. DT40 Tdp1-/- hTDP1 cells, no CPT, ATP luminescence, 48 h. Potency, µM (top dose mostly 46.2 µM), most hits filed as inhibitors. 420,000 tested, 15% active; further: nearly all actives have a fitted effect of over 55% in size
#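 Luminescent ATP content (CellTiter-Glo) served as the growth readout. Knockout chicken DT40 cells expressing human TDP1 were exposed to compounds without camptothecin for a minimum 48 hr at 37 °C.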
# HepG2 tox: HepG2 cytotoxicity, counter-screen for TGF-b inhibitors | HepG2 CAGA-GFP viability, ATP luminescence, 18 h | Potency, µM (highest dose often 46.1 µM), most hits filed as cytotoxic | 410,000 tested, 0.76% active | AID 588856
#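 CellTiter-Glo luminescence gave cytotoxicity after 18 hours at 37 degrees C. The cells were HepG2 CAGA-GFP in 1% FBS DMEM, stimulated with 500 pg/mL TGF-beta after compound addition. %Activity was normalised to no-cell wells (complete cell-killing) and DMSO (no toxicity), and curves were fitted and classified.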
# Numbers stand for hits; n = inactive; u = inconclusive; x = no result given. The call rests on the fitted dose curve; in most records, active means well fitted curve in the direction sought with a large enough effect; inconclusive means small, poorly fitted or top-dose-only effect, or another doubt; inactive means no such curve, though single readings can be large; an effect the other way counts as inactive or inconclusive.
SMILES,TDP1 cell CPT,HT1080-NT tox,TGFb inhibitor,HT1080 IDH1KD tx,DT40 TDP1 no CPT,HepG2 tox
NC(N)=Nc1ccc(/C=C2\C=Cc3ccccc32)cc1,11.2µM,x,15.8µM,x,12.6µM,n
COCCNC(=O)C1(C)CCCN(C(=O)c2ccc(OC)c(OC)c2)C1 (centres undefined),n,n,n,n,n,n
O=C(NCCCN1CCOCC1)c1ccc2c(c1)N(Cc1ccccc1)C(=O)c1ccccc1S2=O (centres undefined),u,n,n,n,n,n
CC[n+]1c(/C=C/N(C)c2ccccc2)n(-c2ccccc2)c2ccc(-c3nc4ccccc4s3)cc21,0.82µM,u,5.6µM,5.8µM,0.73µM,n
O=S(=O)(c1ccc(Cl)cc1)N1CCC(c2nc3ccccc3[nH]2)CC1,u,n,u,u,12µM,n
CC(=O)OC1(C(C)=O)CCC2C3CC(Cl)C4=CC(=O)CCC4(C)C3CCC21C (centres undefined),u,n,n,n,23.1µM,n
COc1ccc(NC(=O)c2cc(-c3ccccn3)nc3ccccc23)cc1S(=O)(=O)N(C)C,u,n,n,n,9.2µM,n
COc1ccccc1Nc1ccc(C(=O)NCc2cccs2)cn1,n,n,n,n,n,n
Cc1ccccc1Cn1c(COc2ccc(Cl)cc2)nc2ccccc21,u,x,n,x,13µM,n
Cc1ccc(NC(=O)Nc2c(Cl)cccc2Cl)cn1,u,n,n,n,10µM,n
O=C(c1ccc(CS(=O)Cc2ccc(Cl)cc2)o1)N1CCN(c2ccccn2)CC1 (centres undefined),u,n,n,n,u,n
O=C(c1ccc(OC2CCN(Cc3ccc(F)cc3)CC2)cc1)N1CCCC1,n,n,n,n,n,n
Cc1c(NC(=O)c2cccc(NC(=O)COc3ccc(C#N)cc3)c2)c(=O)n(-c2ccccc2)n1C,n,n,n,n,n,n
Cc1nc2ncnn2c(N2CCCC(C(=O)Nc3ccc4c(c3)CCC4)C2)c1C (centres undefined),21µM,u,n,n,23µM,n
O=C(C1CCN(S(=O)(=O)c2ccc(Br)s2)CC1)N1CCCCC1,u,n,n,n,20.6µM,n
CCCC(=O)Nc1nc2c(ncn2[C@@H]2O[C@H]3COP(=O)(O)O[C@@H]3[C@@H]2OC(=O)CCC)c(=O)[nH]1,n,x,x,x,n,x
O=C(CCCl)Nc1nnc(SCC(=O)NC2CCCC2)s1,3.3µM,15µM,u,29µM,3.3µM,n
CCN(C(=O)CN1C(=O)COc2ccc(S(=O)(=O)N3CCCCCC3)cc21)c1cccc(C)c1,u,n,u,n,u,n
COC(=O)COc1cccc2c(=O)n(CC(=O)N3CCCCC3)ccc12,n,n,n,n,n,n
Cc1ccc(N(CC(=O)NC2CCCC2)C(=O)CNC(=O)c2cccs2)c(C)c1,n,n,n,n,n,n
COCCCN(C(=S)NC(=O)C(C)(C)C)c1c(N)n(Cc2ccccc2)c(=O)[nH]c1=O,n,n,n,n,n,n
CCCCCCCCNC(=O)c1cccnc1SCC(=O)Nc1ccc(OC)cc1OC,n,n,n,n,21µM,n
O=C(Nc1ccc(N2CCCC2)cc1)c1cc(Br)ccc1Cl,3.7µM,u,n,u,4.6µM,n
CC(C)c1ccc(/C=C/C(=O)Nc2nncs2)cc1,u,n,u,n,13µM,n
Cc1ccc(-c2nc(CS(=O)CC(=O)NCc3ccco3)c(C)o2)cc1 (centres undefined),n,n,n,n,n,n
CC(C)(C)c1ccc(-n2nc(C#N)c(Cl)cc2=O)cc1,3.7µM,7.3µM,7.1µM,3.3µM,2.9µM,6.3µM
CCOc1cc(/C=C(/C#N)c2nc3ccccc3[nH]2)ccc1OCc1ccc(C(=O)O)o1,n,n,n,n,u,n
Cc1ccc2c(c1)cc1c(=O)n(CC(=O)N3CCCCC3)nc(C)n12,n,x,n,x,u,n

# Screening results deposited in PubChem BioAssay by National Center for Advancing Translational Sciences (NCATS).
